According to PubChem BioAssay (NCATS):
Unmarked numbers belong to inactive results. Results filed as inconclusive are left out. Where a call stands in place of a potency, no number is given. Activity calls are given as the source filed them. Unless noted, the call rests on the fitted dose curve; in most records, active means well fitted curve in the direction sought with a large enough effect; inconclusive means small, poorly fitted or top-dose-only effect, or another doubt; inactive means no such curve, though single readings can be large; an effect the other way counts as inactive or inconclusive.

How the values were obtained:
[1] = Viability counterscreen for antagonist of constitutive androstane receptor (CAR) against the NCATS DSHEA and TCM libraries (AID 1794837);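 further: compound exposure lasted 24 h before viability reading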
Procedure, shortened: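 Counterscreen performed in a 1536-well qHTS format using HepG2-CYP2B6-hCAR cells; samples titrated in the presence of 48 uM CITCO, with viability measured fluorometrically (405/540 nm) after 24 h.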

[2] = Viability counterscreen for agonist of constitutive androstane receptor (CAR) against the NCATS DSHEA and TCM libraries (AID 1794838);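 further: HepG2 cells with CYP2B6 reporter and hCAR plus 0.75 µM PK11195 antagonist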
Procedure, shortened: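 Multiplexed counterscreen: after 24 h compound exposure with 0.75 uM PK11195, HepG2-CYP2B6-hCAR viability was quantified fluorimetrically (CellTiter-Fluor, 405/540 nm) prior to the ONE-Glo luciferase read.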

[3] = HepG2 viability counterscreen (readout 2: ATP content) against the NCATS DSHEA and TCM libraries (AID 1794840);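 further: HepG2 cells exposed to substances for about 24 h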
Procedure, shortened: (§1)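 After HepG2 cells attach for ~4 h, substances are added and incubated ~24 h at 37C, 5% CO2. GF-AFC fluorescence then CellTiter-Glo luminescence give protease and ATP readouts.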

[4] = HepG2 viability counterscreen (readout 1: protease activity) against the NCATS DSHEA and TCM libraries (AID 1794841);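 further: cells exposed to compounds for about 24 h before the protease read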
Procedure, shortened: as §1

[5] = molecular target: Cytochrome P450 2D6 (Homo sapiens) (UniProt P10635); assay: qHTS for inhibitors of CYP2D6 against the NCATS DSHEA and TCM libraries (AID 1919972)
Cytochrome P450 2D6 (Homo sapiens), sequence (P10635 whole entry, looked up): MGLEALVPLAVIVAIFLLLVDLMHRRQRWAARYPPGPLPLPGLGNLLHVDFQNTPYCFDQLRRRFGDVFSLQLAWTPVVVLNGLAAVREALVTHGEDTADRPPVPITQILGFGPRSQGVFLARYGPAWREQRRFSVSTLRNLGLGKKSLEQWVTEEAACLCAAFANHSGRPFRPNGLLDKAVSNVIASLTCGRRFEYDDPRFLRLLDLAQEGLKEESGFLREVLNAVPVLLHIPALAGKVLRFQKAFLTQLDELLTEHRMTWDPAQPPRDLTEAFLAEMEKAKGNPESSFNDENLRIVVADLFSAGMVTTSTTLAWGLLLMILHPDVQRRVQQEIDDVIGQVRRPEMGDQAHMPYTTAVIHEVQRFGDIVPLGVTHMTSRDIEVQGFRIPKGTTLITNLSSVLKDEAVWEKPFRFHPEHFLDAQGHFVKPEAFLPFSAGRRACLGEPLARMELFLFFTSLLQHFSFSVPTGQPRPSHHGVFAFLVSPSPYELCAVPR
Procedure, shortened: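 qHTS, concentration–response format with most substances from 19.5 nM. CYP2D6 + pro-luciferin substrate, 15 min with compound, then 1x NADPH regen, 30–45 min RT dark. Glo detection 30 min, luminescence. Quinidine control.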

[6] = molecular target: Cytochrome P450 2C9 (Homo sapiens) (UniProt P11712); assay: qHTS for inhibitors of CYP2C9 against the NCATS DSHEA and TCM libraries (AID 1919973); further: potency means the concentration at half of the fitted maximal effect
Cytochrome P450 2C9 (Homo sapiens), sequence (P11712 whole entry, looked up, canonical isoform): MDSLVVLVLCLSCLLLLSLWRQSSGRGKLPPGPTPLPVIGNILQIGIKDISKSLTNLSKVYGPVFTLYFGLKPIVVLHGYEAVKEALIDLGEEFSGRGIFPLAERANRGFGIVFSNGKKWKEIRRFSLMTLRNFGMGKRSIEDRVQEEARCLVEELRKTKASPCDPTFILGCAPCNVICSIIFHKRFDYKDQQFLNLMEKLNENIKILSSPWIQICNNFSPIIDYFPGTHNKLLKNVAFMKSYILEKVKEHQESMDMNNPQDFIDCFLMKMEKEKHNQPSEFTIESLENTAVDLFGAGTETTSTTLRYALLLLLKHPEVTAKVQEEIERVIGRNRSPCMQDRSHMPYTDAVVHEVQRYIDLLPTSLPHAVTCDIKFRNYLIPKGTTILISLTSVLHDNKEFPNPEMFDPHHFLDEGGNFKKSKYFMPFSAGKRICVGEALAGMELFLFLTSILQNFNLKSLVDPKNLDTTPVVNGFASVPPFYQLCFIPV
Procedure, shortened: (§2)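 Isoform-specific enzyme and substrate levels; enzyme-free wells as background. Reaction: 1x NADPH regenerating system, 30-45 min, room temperature, shielded from light; luminescent detection reagent added, 30 min.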

[7] = molecular target: Cytochrome P450 2C19 (Homo sapiens) (UniProt P33261); assay: qHTS for inhibitors of CYP2C19 against the NCATS DSHEA and TCM libraries (AID 1919974);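 further: luminescence from luciferin released by CYP2C19 oxidation of a pro-luciferin substrate; potency means the concentration at half of the fitted maximal effect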
Cytochrome P450 2C19 (Homo sapiens), sequence (P33261 whole entry, looked up): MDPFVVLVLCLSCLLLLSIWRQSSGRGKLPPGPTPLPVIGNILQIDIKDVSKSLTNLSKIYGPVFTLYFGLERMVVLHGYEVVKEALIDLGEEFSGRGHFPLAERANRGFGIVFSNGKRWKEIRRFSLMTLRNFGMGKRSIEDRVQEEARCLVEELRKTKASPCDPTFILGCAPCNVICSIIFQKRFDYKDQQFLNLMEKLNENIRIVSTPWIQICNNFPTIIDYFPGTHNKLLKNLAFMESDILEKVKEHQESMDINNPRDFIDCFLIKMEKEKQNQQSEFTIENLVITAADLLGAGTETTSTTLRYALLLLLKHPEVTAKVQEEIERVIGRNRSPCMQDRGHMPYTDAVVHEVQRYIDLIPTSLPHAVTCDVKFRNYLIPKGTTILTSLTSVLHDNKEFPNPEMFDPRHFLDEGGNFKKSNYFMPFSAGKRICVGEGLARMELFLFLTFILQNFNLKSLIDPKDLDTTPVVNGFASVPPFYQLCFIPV
Procedure, shortened: as §2

[8] = KB-3-1 P-gp reporter qHTS against the NCATS DSHEA and TCM libraries (AID 1919975)
Procedure, shortened: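 Cell viability qHTS: 500 KB-3-1 cells/well, substances in titration, ~72 h, 37C; luminescent CellTiter-Glo read.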

[9] = qHTS Counterscreen for compound interference against the NCATS DSHEA and TCM libraries (AID 1919978); conditions: firefly luciferase detection reagent interference, luminescence;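 further: compounds preincubated with 1 µM D-luciferin or buffer before detection reagent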
Procedure, shortened: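 Interference check: test samples were incubated with D-luciferin (final 1 uM) or buffer only for 15 min, room temperature, in a qHTS titration up to 39.8 uM, then developed with detection reagent and read by luminescence.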

[10] = Dual reporter qHTS for agonist of Pregnane X Receptor (hPXR) against the NCATS DSHEA and TCM libraries: Fluorescence readout (AID 1920058)
Procedure, shortened: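 In this qHTS counter-read, reporter-bearing HepG2 cells in charcoal-stripped serum received substances for approximately 24 h before viability was assessed fluorometrically with CellTiter-Fluor.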

[11] = molecular target: Nuclear receptor subfamily 1 group I member 2 (Homo sapiens) (UniProt O75469); assay: Dual reporter qHTS for agonist of Pregnane X Receptor (hPXR) against the NCATS DSHEA and TCM libraries: Luminescence readout (AID 1920059)
Nuclear receptor subfamily 1 group I member 2 (Homo sapiens), sequence (O75469 whole entry, looked up): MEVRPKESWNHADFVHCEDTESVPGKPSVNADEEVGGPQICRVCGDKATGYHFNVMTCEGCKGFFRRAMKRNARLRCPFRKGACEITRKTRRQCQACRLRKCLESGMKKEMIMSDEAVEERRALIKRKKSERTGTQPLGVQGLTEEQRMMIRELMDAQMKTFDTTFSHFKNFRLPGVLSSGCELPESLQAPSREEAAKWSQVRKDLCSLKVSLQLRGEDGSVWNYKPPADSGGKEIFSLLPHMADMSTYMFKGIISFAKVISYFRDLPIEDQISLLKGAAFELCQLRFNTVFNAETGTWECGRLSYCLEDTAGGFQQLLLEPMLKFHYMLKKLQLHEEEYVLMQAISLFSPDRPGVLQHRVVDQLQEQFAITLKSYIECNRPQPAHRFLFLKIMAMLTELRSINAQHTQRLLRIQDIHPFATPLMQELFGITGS
Procedure, shortened: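 hPXR-LucHepG2 cells in phenol red-free DMEM with 5% charcoal-stripped FBS, 2000 cells/well, attached 5 h, then exposed 24 h at 37C to compounds; rifampicin as positive agonist control (2.8 nM–92 uM). Luciferase luminescence read.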

[12] = molecular target: Nuclear receptor subfamily 1 group I member 2 (Homo sapiens) (UniProt O75469); assay: Dual reporter qHTS for antagonist of Pregnane X Receptor (hPXR) against the NCATS DSHEA and TCM libraries: Luminescence Readout (AID 1920060);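 further: HepG2 cells carrying hPXR luciferase reporter stimulated with rifampicin at 2 µM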
Procedure, shortened: (§3)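 In antagonist mode, 2 uM rifampicin was added to hPXR-Luc HepG2 cells alongside test substances, incubated 24 h at 37 C; luminescence gave reporter activity, and CellTiter-Fluor fluorescence (405/540 nm) gave viability.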

[13] = Dual reporter qHTS for antagonist of Pregnane X Receptor (hPXR) against the NCATS DSHEA and TCM libraries: Fluorescence Readout (AID 1920061)
Procedure, shortened: as §3

[14] = molecular target: Glucocorticoid receptor (Homo sapiens) (UniProt P04150); assay: GR-EFC Redistribution (AID 451; calls by dose curve; further: potency means the concentration at half of the fitted maximal effect); conditions: CHO-K1 GR-EFC translocation, beta-gal luminescence, 2 h
Glucocorticoid receptor (Homo sapiens), sequence (P04150 whole entry, looked up, the tested form may be a part): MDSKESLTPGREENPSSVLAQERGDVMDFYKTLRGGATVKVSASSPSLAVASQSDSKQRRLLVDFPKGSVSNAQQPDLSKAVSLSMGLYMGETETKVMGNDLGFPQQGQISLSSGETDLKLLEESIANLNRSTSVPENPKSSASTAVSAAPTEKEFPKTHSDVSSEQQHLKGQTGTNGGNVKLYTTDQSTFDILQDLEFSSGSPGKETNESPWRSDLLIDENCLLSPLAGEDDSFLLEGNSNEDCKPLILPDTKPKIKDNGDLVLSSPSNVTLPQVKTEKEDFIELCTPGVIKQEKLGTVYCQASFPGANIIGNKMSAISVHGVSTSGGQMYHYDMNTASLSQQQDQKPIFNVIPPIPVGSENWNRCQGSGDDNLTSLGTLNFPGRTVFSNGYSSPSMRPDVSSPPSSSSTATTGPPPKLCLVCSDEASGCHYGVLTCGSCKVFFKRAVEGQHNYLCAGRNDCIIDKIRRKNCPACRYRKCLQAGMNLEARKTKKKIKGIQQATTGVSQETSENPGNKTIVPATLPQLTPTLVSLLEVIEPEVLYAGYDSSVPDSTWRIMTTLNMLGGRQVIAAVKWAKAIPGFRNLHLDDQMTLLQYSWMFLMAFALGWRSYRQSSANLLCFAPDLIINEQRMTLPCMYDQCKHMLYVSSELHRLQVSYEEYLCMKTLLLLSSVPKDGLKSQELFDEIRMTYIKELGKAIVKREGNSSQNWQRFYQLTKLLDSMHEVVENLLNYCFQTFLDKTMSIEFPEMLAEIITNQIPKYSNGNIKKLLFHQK
Procedure, shortened: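 CHO-K1 cells stably expressing nuclear-localized β-gal enzyme acceptor and GR fused C-terminally to the enzyme donor fragment; ligand-driven nuclear translocation restores β-gal by complementation. Compounds titrated up to 46 uM final, 2 h at 37 °C; luminescence read.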

[15] = molecular target: Mitogen-activated protein kinase 10 (Mus musculus) (UniProt Q61831); assay: JNK3 AlphaScreen Assay (AID 530; active means well fitted curve in either direction with a large enough effect, not every such curve was filed as active;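 further: kinase came from lysate of stimulated human HepG2 cells; signal reports phosphorylation of biotinylated GST-cJun 1-79 at Ser73 with 10 µM ATP; series mostly up to about 57 µM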)
Procedure, shortened: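 Biotinylated GST-cJun(1-79) served as substrate for JNK3 in HepG2 lysates stimulated with IL-1beta and TNF-alpha. ATP was 10 uM final, pH 7.6. Ser73 phosphorylation was quantified by AlphaScreen (680 nm excitation).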

[16] = molecular target: Dual specificity protein kinase CLK4 (Homo sapiens) (UniProt Q9HAZ1); assay: qHTS Assay for Inhibitors of CDC-like Kinase 4 (ADP-FP Assay) (AID 1795);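 further: recombinant human CLK4 phosphorylating RS repeat peptide at 1 µM ATP; series mostly up to about 50 µM; nearly all actives have a fitted effect of over 60% in size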
Dual specificity protein kinase CLK4 (Homo sapiens), sequence (Q9HAZ1 whole entry, looked up): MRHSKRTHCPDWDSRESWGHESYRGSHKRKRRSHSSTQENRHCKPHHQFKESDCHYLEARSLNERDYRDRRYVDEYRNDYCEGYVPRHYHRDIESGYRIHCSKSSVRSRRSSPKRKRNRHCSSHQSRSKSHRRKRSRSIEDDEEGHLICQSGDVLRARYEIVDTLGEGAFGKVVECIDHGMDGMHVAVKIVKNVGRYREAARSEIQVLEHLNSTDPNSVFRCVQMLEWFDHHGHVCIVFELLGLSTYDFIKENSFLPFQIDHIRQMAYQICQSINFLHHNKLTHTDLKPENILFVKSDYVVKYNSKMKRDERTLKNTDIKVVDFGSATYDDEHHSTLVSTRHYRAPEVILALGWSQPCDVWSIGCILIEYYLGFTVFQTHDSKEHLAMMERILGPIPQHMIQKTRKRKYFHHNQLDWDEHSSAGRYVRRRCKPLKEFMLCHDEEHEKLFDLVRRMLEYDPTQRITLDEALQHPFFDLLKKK
Procedure, shortened: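 Kinase activity was followed as ADP output, converted from fluorescence polarization with a calibration curve. Reactions ran one hour at low ATP (1 uM) with RS peptide substrate.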

[17] = molecular target: Glutathione peroxidase 1 (Homo sapiens) (UniProt P07203); assay: Primary qHTS Assay for Inhibitors of Recombinant Selenoprotein Glutathione Peroxidase 1 (GPX1) (AID 1845191); further: nearly all actives have a fitted effect of over 65% in size; further: potency means the concentration at half of the fitted maximal effect
Glutathione peroxidase 1 (Homo sapiens), sequence (P07203 whole entry, looked up): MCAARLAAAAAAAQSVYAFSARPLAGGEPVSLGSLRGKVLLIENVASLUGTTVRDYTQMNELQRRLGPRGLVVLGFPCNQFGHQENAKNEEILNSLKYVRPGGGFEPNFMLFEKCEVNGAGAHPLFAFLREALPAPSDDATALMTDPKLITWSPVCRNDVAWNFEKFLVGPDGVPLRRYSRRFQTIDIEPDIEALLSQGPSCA
Procedure, shortened: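 GPX1 10 nM, GR 100 nM, GSH 1 mM, NADPH 0.5 mM, CHP 0.5 mM (final). 30-min cpd preincubation, RT. Ex340/Em450 read t=0, t=15 min.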

With O=c1c(O[C@@H]2O[C@H](CO)[C@H](O)[C@H](O)[C@H]2O)c(-c2ccc(O)c(O)c2)oc2cc(O)cc(O)c12 the outcome [1] was “inactive”, the outcome [2] was “inactive” and the outcome [3] was “inactive”. For the same compound, the outcome [4] was “inactive”, the Potency [5] was “inactive” and the Potency [6] was 7.94 µM (active). The Potency [7] was 3.55 µM (active), the outcome [8] was “inactive” and the max response [9] was 1.88%. The outcome [10] was “inactive”, the Potency [11] was “inactive” and the outcome [12] was “inactive”. The outcome [13] was “inactive”.
In the case of COc1ccc2[nH]cc(CCNc3nc(-c4c(C)noc4C)nc4ccccc34)c2c1, the Potency [14] is reported as greater than 46 µM, the Potency [15] is reported as “inactive” and the Potency [16] is reported as “inactive”.
In the case of COc1ccccc1CNc1nc(-c2ccc(C(=O)N(C)C)cc2)nc2ccccc12, the Potency [14] is reported as greater than 46 µM and the Potency [16] is reported as “inactive”.
With CC(C)c1c(-c2cnn(C(C)(C)C)c2)nc2c(C#N)c[nH]n2c1=O the Potency [17] was “inactive”.
In the case of CC(c1ccc(-c2ccc(CC(=O)O)cn2)cc1)N1CCCCC1 (configuration not stated), the Potency [17] is reported as “inactive”.
With CN(CCCCCCN(C)C(=O)Oc1ccc[n+](C)c1)C(=O)Oc1ccc[n+](C)c1 the Potency [17] was “inactive”.
For CCCCCCCCCCCCCCCCCC(=O)NCCCC[C@H](NC(=O)CC[C@@H](NC(=O)[C@H](C)NC(=O)[C@@H](C)O[C@H]1[C@H](O)[C@@H](CO)OC(O)[C@@H]1NC(C)=O)C(N)=O)C(=O)O (some centres not stated), the Potency [17] was “inactive”.
With O=S1(=O)CCN(CN2CCS(=O)(=O)NC2)CN1 the Potency [17] was “inactive”.
For Cc1ccc(C(=O)/C=C/c2ccccc2)s1, the Potency [17] was “inactive”.
For C[N+](C)(C)CCOP(=O)([O-])OP(=O)(O)OC[C@H]1OC(n2ccc(N)nc2=O)[C@H](O)[C@@H]1O (some centres not stated), the outcome [17] was “inactive [at 0.4 µM]”.
In the case of COc1ccc(S(=O)(=O)ON=C2C=C(C)C(=O)C(C)=C2)cc1, the Potency [17] is reported as “inactive”.
For CC(C)n1cnc2c(NCc3ccccc3)nc(NCCCO)nc21, the Potency [17] was “inactive”.
With COc1cc(/C=C\C(=O)N2CCN(CC(=O)N3CCCC3)CC2)cc(OC)c1OC the Potency [17] was “inactive”.
In the case of O=C(O)C1=C(CSc2nnnn2CS(=O)(=O)O)CS[C@@H]2[C@@H](NC(=O)[C@H](O)c3ccccc3)C(=O)N12, the Potency [17] is reported as 11.4 µM (active).
For COc1ccc(OC)c(N2C(=O)C(Cl)=C(N3CCCCC3)C2=O)c1, the Potency [17] was “inactive”.
In the case of CCn1cc(-c2cccc(C(F)(F)F)c2)c2sc(C(N)=NC3CCS(=O)(=O)CC3)cc2c1=O, the Potency [17] is reported as 20.2 µM (active).
For Clc1ccc(-c2csc(NN=C3CCCC3)n2)cc1, the Potency [17] was “inactive”.
In the case of CN1CC(O)c2cc(N=NC(=N)N)c(O)cc21 (configuration not stated), the Potency [17] is reported as “inactive”.
With COC(=O)CCSC/C=C(\C)CCn1cc(CCc2ccc(-c3ccccc3)cc2)nn1 the Potency [17] was “inactive”.
With CCOC(=O)[C@H](C)C[C@@H](Cc1ccc(-c2ccccc2)cc1)NC(=O)CCC(=O)O the Potency [17] was “inactive”.
For CCN1CCN(C(c2ccc(C)cc2)c2sc3nc(-c4ccco4)nn3c2O)CC1 (configuration not stated), the Potency [17] was “inactive”.
With CS(=O)(=O)n1cc2c(n1)CN([C@H]1CO[C@H](c3cc(F)ccc3F)[C@@H](N)C1)C2 the Potency [17] was “inactive”.
In the case of CC(C)C(=O)SCCCCCCC(=O)Nc1nc(-c2ccccc2)cs1, the Potency [17] is reported as “inactive”.
For Cc1ccc(N2CCN(C(=O)CCc3c(C)nc4c(c3C)c(=O)n(C)c(=O)n4C)CC2)c(C)c1, the Potency [17] was “inactive”.
For CC1(C)S[C@@H]2[C@H](NC(=O)[C@H](NC(=O)N3CCNC3=O)c3ccccc3)C(=O)N2C1C(=O)O (some centres not stated), the Potency [17] was “inactive”.
For CN[C@H]1C(=O)N[C@@H]2Cc3ccc(cc3)Oc3cc4cc(c3O[C@@H]3O[C@H](C(=O)O)[C@@H](O)[C@H](O)[C@H]3NC(=O)CCCCCCCCC(C)C)Oc3ccc(cc3Cl)[C@@H](O)[C@@H]3NC(=O)[C@H](NC(=O)[C@@H]4NC(=O)[C@@H](NC2=O)c2cc(cc(O)c2Cl)Oc2cc1ccc2O)c1ccc(O)c(c1)-c1c(O[C@H]2O[C@H](CO)[C@@H](O)[C@H](O)[C@@H]2O)cc(O)cc1[C@@H](C(=O)NCCCN(C)C)NC3=O, the Potency [17] was “inactive”.
In the case of CC(C)=C(C#N)C(=O)N1CCCN(c2cc(NCCC(=O)O)nc(-c3ccccn3)n2)CC1, the Potency [17] is reported as “inactive”.
In the case of Cc1cc(Nc2cccc(Cl)c2)nc2ccc(NC(=O)Cc3cccc(C(F)(F)F)c3)cc12, the Potency [17] is reported as “inactive”.
In the case of O=C(CCCCCCSc1ccc2ccccc2c1)NO, the Potency [17] is reported as “inactive”.
In the case of CC1CCc2c(sc3nc(-c4cc5ccccc5oc4=O)nc(Cl)c23)C1 (configuration not stated), the Potency [17] is reported as “inactive”.
For Nc1c(C(=O)Nc2ccc(F)cc2)sc2nc(-c3cccs3)cc(C(F)(F)F)c12, the Potency [17] was 14.3 µM (active).
In the case of CCN(CC)CCS(=O)(=O)[C@@H]1CCN2C(=O)c3coc(n3)CC(=O)C[C@H](O)/C=C(C)/C=C/CNC(=O)/C=C/[C@@H](C)[C@@H](C(C)C)OC(=O)[C@@H]12, the Potency [17] is reported as “inactive”.
For Nc1nc(CC(=O)Nc2ccc(CCNC[C@H](O)c3ccccc3)cc2)cs1, the Potency [17] was “inactive”.
In the case of O=S(=O)(Nc1cccc(-c2ccc(N3CCOCC3)nn2)c1)c1cc(C(F)(F)F)ccc1Cl, the Potency [17] is reported as “inactive”.
With CCCCCCCCCCCCCCCCOc1nc2ccc(C)cc2c(=O)o1 the Potency [17] was “inactive”.
With Nc1ccccc1NC(=O)CCCCCCC(=O)Nc1ccccc1 the Potency [17] was “inactive”.
In the case of CCC(CN)CC(C)CNCC(O)CNCC(CC)CC(CC)CN (configuration not stated), the Potency [17] is reported as “inactive”.
For O=C1COc2c(CCNCCN(C(=O)CCNCCc3ccc(Cl)c(Cl)c3)C3CCCCC3)ccc(O)c2N1, the Potency [17] was “inactive”.
In the case of COc1cccc(N2CCN(C(=O)Cn3ncc4c3-c3ccccc3OC4)CC2)c1, the Potency [17] is reported as “inactive”.
For CC[C@@]1(O)CC2CN(CCc3c([nH]c4ccccc34)[C@](C(=O)OC)(c3cc4c(cc3OC)N(C)C3[C@@](O)(C(N)=O)[C@H](O)[C@]5(CC)C=CCN6CC[C@@]43[C@@H]65)C2)C1 (some centres not stated), the Potency [17] was “inactive”.
In the case of C/C=C(/C)C(=O)O[C@@H]1c2cc(OC)c(OC)c(OC)c2-c2c(cc3c(c2OC)OCO3)C[C@H](C)[C@]1(C)O, the Potency [17] is reported as “inactive”.
In the case of COc1cc2c(c(OC)c1OC)-c1c(cc3c(c1OC)OCO3)C[C@H](C)[C@@](C)(O)C2, the Potency [17] is reported as “inactive”.
